Values joined by “and” are separate entries in the source; they are usually repeats but may differ in a detail not shown here. Equal values may be shown once. About 83,000 compounds went through this panel and 20% of them were active in at least one assay; those are over-represented in the sample as a whole.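 Cells were grown in 96-well plates and exposed to the test compound at a single concentration for 48 hours; results are reported as percent growth, with values below 10 considered active.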 Active and inactive are the calls of the source.
Tests used:
Assay in all cases: NCI-60 one-dose screen, 48 h (100 = growth as untreated, 0 = no growth, -100 = all killed)
Settings in all cases: 10 µM unless noted
SK-MEL-2 melanoma = system: SK-MEL-2 melanoma
EKVX NSCLC = system: EKVX NSCLC
SN12C renal = system: SN12C renal
UO-31 renal = system: UO-31 renal
TK-10 renal = system: TK-10 renal
ACHN renal = system: ACHN renal
CAKI-1 renal = system: CAKI-1 renal
A498 renal = system: A498 renal
CCRF-CEM leukemia = system: CCRF-CEM leukemia
MOLT-4 leukemia = system: MOLT-4 leukemia

| SMILES | growth (SK-MEL-2 melanoma) | growth (EKVX NSCLC) | growth (SN12C renal) | growth (UO-31 renal) | growth (TK-10 renal) | growth (ACHN renal) | growth (CAKI-1 renal) | growth (A498 renal) | growth (CCRF-CEM leukemia) | growth (MOLT-4 leukemia) |
| --- | --- | --- | --- | --- | --- | --- | --- | --- | --- | --- |
| O=C(NNc1ccccc1)c1ncc[nH]1 | 78.2% (inactive) | 60.2% (inactive) | 72% (inactive) | 12.3% (inactive) | 77.9% (inactive) | 14.5% (inactive) | 3.43% (active) | 98.3% (inactive) | 32.7% (inactive) | 27.3% (inactive) |
| O=C(CCl)n1nnnc1Cc1ccccc1 | 86.9% (inactive) | 105% (inactive) | 92.2% (inactive) | 74.3% (inactive) | 88.1% (inactive) | 95.1% (inactive) | 92.4% (inactive) | 109% (inactive) | 86.3% (inactive) | 94.2% (inactive) |
| NS(=O)(=O)OCC1OC(n2cnc3cncnc32)C(O)C1O (centres undefined) | 30.5% [0.1 µM] (inactive) and 21.3% [0.1 µM] (inactive) | 69.5% [0.1 µM] (inactive) | -10.2% [0.1 µM] (active) and -29.3% [0.1 µM] (active) | -2.13% [0.1 µM] (active) and 19.4% [0.1 µM] (inactive) | 18.5% [0.1 µM] (inactive) and 13% [0.1 µM] (inactive) | 13.3% [0.1 µM] (inactive) and 14.6% [0.1 µM] (inactive) | -34.9% [0.1 µM] (active) and 8.16% [0.1 µM] (active) | -5.51% [0.1 µM] (active) and -5.14% [0.1 µM] (active) | 11.4% [0.1 µM] (inactive) and -1.11% [0.1 µM] (active) | 0.572% [0.1 µM] (active) and -5.43% [0.1 µM] (active) |
| COC(=O)c1c2c(c(C)[n+]([O-])c1C)C(=O)C(NCCN1CCOCC1)=CC2=O | 78.2% (inactive) | 65.8% (inactive) | 59% (inactive) | 82.2% (inactive) | 111% (inactive) | 85.5% (inactive) | 73% (inactive) | 129% (inactive) | 80.2% (inactive) | 88.1% (inactive) |
| N#Cc1ccccc1-c1ccc(Cn2c(-c3cscn3)nc3c(Cl)cccc32)cc1 | 75.9% (inactive) | 76.9% (inactive) | 91.2% (inactive) | 46% (inactive) | 81.4% (inactive) | 80.8% (inactive) | 70.9% (inactive) | 74.8% (inactive) | 65.8% (inactive) | 48.2% (inactive) |
| CN1CCN(c2ccc(Nc3ncc(C(N)=O)c(NCCCNC(=O)C4CCC4)n3)cc2)CC1 | 71.3% (inactive) | 99.2% (inactive) | 36.3% (inactive) | 40.1% (inactive) | 39.8% (inactive) | 61.8% (inactive) | – | 137% (inactive) | 14.2% (inactive) | 18% (inactive) |
| Nc1ccc(S(=O)(=O)c2ccc(N)cc2)cc1 | 122% (inactive) and 113% (inactive) | 94.7% (inactive) | 101% (inactive) | 89.8% (inactive) and 75.5% (inactive) | 100% (inactive) | 96.9% (inactive) and 110% (inactive) | 86.6% (inactive) | 103% (inactive) and 106% (inactive) | 94.8% (inactive) and -23.9% (active) | 109% (inactive) and 108% (inactive) |
| O=C1c2cc3c(cc2-c2c1c1ccc(Cl)cc1c(=O)n2CCCn1ccnc1)OCO3 | 31.1% (inactive) | 42.4% (inactive) | 12.6% (inactive) | -7.59% (active) | 46.3% (inactive) | -19% (active) | 9.62% (active) | -12.9% (active) | 3.44% (active) | -28.2% (active) |
| O=C(NCCCN1CCCCC1)c1ccc(-c2nc3ccc4[nH]ncc4c3c3c2CCCC3)cc1 | 81.4% (inactive) | 67.4% (inactive) | 50.4% (inactive) | 54.4% (inactive) | 43.7% (inactive) | 27.4% (inactive) | 10.9% (inactive) | -10% (active) | 21.6% (inactive) | 18.4% (inactive) |
| Clc1ccc2c(c1)N(c1ncnc3ccc(-c4cnc5[nH]ccc5c4)cc13)CC2 | 28.3% (inactive) | 26.6% (inactive) | 26.7% (inactive) | 21% (inactive) | 26.2% (inactive) | 28.4% (inactive) | 31.4% (inactive) | 8.49% (active) | 21.1% (inactive) | -6.69% (active) |
| C#CCOCC1CN(C)C(=O)O1 (centres undefined) | 116% (inactive) | 115% (inactive) | 103% (inactive) | 97.1% (inactive) | 110% (inactive) | 105% (inactive) | 104% (inactive) | 107% (inactive) | 98.9% (inactive) | 89.6% (inactive) |
| COC(=O)c1[nH]nc(OC)c1C1(C(C#N)c2nc3ccccc3s2)CCCc2ccccc21 (centres undefined) | 88.7% (inactive) | 88.5% (inactive) | 86% (inactive) | 72.4% (inactive) | 139% (inactive) | 89.1% (inactive) | 94.5% (inactive) | 109% (inactive) | 96.5% (inactive) | 102% (inactive) |
| COc1ccc(Cl)cc1Nc1nc(C(F)(F)F)ccc1C(=O)N/N=C/c1ccc(N(C)C)cc1 | 82.5% (inactive) | 121% (inactive) | 98.2% (inactive) | 98.3% (inactive) | 95.9% (inactive) | 96.6% (inactive) | 116% (inactive) | 109% (inactive) | -17.6% (active) | 90.4% (inactive) |
| O=c1cc(N/N=C/c2ccc(F)cc2)c2cc(Cl)ccc2[nH]1 | 77.2% (inactive) | 74.2% (inactive) | 92.3% (inactive) | 79% (inactive) | 91.5% (inactive) | 91.1% (inactive) | 99% (inactive) | 90.5% (inactive) | -13.2% (active) | -15.8% (active) |
| CCN1C(=O)/C(=c2\sc3n(c2=O)C2C(NN=3)N(CC)C(=O)N2CC)c2ccccc21 (centres undefined) | 60.1% (inactive) | 65% (inactive) | 29.1% (inactive) | 51.2% (inactive) | 76.6% (inactive) | 38.5% (inactive) | 45.7% (inactive) | -25.4% (active) | 25.7% (inactive) | 26.6% (inactive) |
| O=C(/C=C/c1ccc(F)cc1)Nc1ncc(Cc2ccc(F)cc2)s1 | 32.3% (inactive) | 32.1% (inactive) | 50.6% (inactive) | 39% (inactive) | 47.2% (inactive) | 32.5% (inactive) | 27.5% (inactive) | 21.8% (inactive) | 34% (inactive) | 30.9% (inactive) |
| CC1=C2[C@@H](CC1)[C@]1(C)O[C@@](C3CC3)(C[C@H]1OC(=O)CO)[C@H]2OC(=O)/C=C/c1ccccc1 | 97.2% (inactive) | 87.7% (inactive) | 42.4% (inactive) | -26% (active) | 106% (inactive) | 9.75% (active) | 71.4% (inactive) | -39.1% (active) | 90.3% (inactive) | 77.6% (inactive) |
| CC[C@H](C)[C@H](NC(=O)[C@H](CCCCN)NC(=O)[C@H](CCCCN)NC(=O)[C@@H](NC(=O)[C@@H](NC(=O)[C@@H](N)Cc1cnc[nH]1)[C@@H](C)CC)[C@@H](C)CC)C(=O)N[C@@H](CCCNC(=N)N)C(=O)N[C@H](C(=O)N[C@@H](Cc1c[nH]c2ccccc12)C(=O)N[C@@H](Cc1ccc(O)cc1)C(=O)N[C@@H](CCCNC(=N)N)C(=O)N[C@@H](CCCCN)C(=O)N[C@@H](C)C(=O)N[C@@H](Cc1c[nH]c2ccccc12)C(=O)N[C@@H](Cc1cnc[nH]1)C(=O)N[C@H](C(=O)N[C@@H](CC(C)C)C(=O)NCC(=O)N[C@@H](CCCCN)C(=O)N[C@H](C(N)=O)C(C)C)C(C)C)[C@@H](C)O | 12.7% (inactive) | -26.4% (active) | 12.1% (inactive) | 81.9% (inactive) | -16.8% (active) | 70.8% (inactive) | 17.5% (inactive) | 66.2% (inactive) | 76.2% (inactive) | 56.7% (inactive) |
| C=CCN1C=CC(=O)[C@H](O[Si](C)(C)C(C)(C)C)[C@@H]1/C=C/c1ccccc1 | -57% [100 µM] (active) | -48% [100 µM] (active) | -74% [100 µM] (active) | -73.4% [100 µM] (active) | -64.6% [100 µM] (active) | -73.1% [100 µM] (active) | -72.5% [100 µM] (active) | -88.8% [100 µM] (active) | -33.8% [100 µM] (active) | -30.4% [100 µM] (active) |
| O=C1c2cccc3cccc(c23)C(=O)N1N1C(=O)c2cccc3c(N4CCNCC4)ccc(c23)C1=O | 101% (inactive) | 97.9% (inactive) | 89.8% (inactive) | 71.6% (inactive) | 113% (inactive) | 87.8% (inactive) | 92.4% (inactive) | 75.1% (inactive) | 19.5% (inactive) | 61.5% (inactive) |
| Cc1[nH]c(C(=O)Nc2nc3ccc(NC(=O)CCN)cc3s2)c(Cl)c1Cl | 96.4% (inactive) | 76.3% (inactive) | 65.4% (inactive) | 80.4% (inactive) | 113% (inactive) | 43.2% (inactive) | 31.5% (inactive) | 65.3% (inactive) | 15.3% (inactive) | 12.9% (inactive) |
| CCCCn1c(C(=O)c2c[nH]c3ccccc23)n[nH]c1=S | 91.9% (inactive) | 90.3% (inactive) | 90% (inactive) | 90.1% (inactive) | 132% (inactive) | 102% (inactive) | 79.3% (inactive) | 92.1% (inactive) | 91.3% (inactive) | 103% (inactive) |
| COc1ccc(/C=N/NC(=O)CN2CCN(c3cc4c(cc3F)c(=O)c(C(=O)O)cn4C3CC3)CC2)cc1O | 94.1% (inactive) | 112% (inactive) | 99.1% (inactive) | 94.6% (inactive) | 89.6% (inactive) | 106% (inactive) | 111% (inactive) | 104% (inactive) | 92.7% (inactive) | 82.7% (inactive) |
| Cc1ccc(C(=O)Nc2ccc(CN3CCN(C)CC3)c(C(F)(F)F)c2)cc1C#Cc1cnc(N)cc1C#N | -43% (active) | -36.8% (active) | -52.9% (active) | -55.7% (active) | 14.7% (inactive) | -85.7% (active) | -48% (active) | -37% (active) | -8.11% (active) | -54.7% (active) |
